Screening results from PubChem.
An excerpt weighted towards active compounds, which were near 2.5% of everything screened.
Cruzain noTriton = qHTS Assay for Promiscuous and Specific Inhibitors of Cruzain (without detergent) | Cruzipain (Trypanosoma cruzi), P25779 | purified cruzain, Z-FR-AMC fluorescence, no detergent | Potency, µM, hits mostly inhibitors | actives 2.3% (n = 200,000); further: nearly all actives have a fitted effect of over 40% in size
Target sequence (P25779 123-467 limits assumed): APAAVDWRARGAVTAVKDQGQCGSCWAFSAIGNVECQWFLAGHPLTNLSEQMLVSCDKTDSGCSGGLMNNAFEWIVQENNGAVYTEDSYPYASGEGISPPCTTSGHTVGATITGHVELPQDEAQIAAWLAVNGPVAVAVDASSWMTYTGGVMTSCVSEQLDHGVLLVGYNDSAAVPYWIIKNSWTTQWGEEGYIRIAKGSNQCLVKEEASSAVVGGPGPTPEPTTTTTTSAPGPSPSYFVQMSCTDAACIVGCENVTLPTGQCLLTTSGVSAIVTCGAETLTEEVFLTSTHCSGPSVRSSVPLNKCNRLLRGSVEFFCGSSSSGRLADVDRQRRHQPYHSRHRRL
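Purified cruzain at 1.5 nM, pre-incubated 15 min with compound at room temperature in 100 mM sodium acetate pH 5.5, 5 mM DTT, 0.00005% Triton X-100. Reaction started with 2 uM Z-FR-AMC; AMC fluorescence increase over 60 s gives rate.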
Cruzain inh Det = qHTS Assay for Promiscuous and Specific Inhibitors of Cruzain (with detergent); Cruzipain (Trypanosoma cruzi), P25779; purified cruzain, Z-FR-AMC fluorescence, 0.01% Triton; Potency, µM, most hits filed as inhibitors; actives 0.43% (n = 200,000); AID 1478, 2009; further: nearly all actives have a fitted effect of over 40% in size
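Purified cruzain (1.5 nM final) was preincubated with compounds for 15 min at room temperature in 100 mM sodium acetate pH 5.5, 5 mM DTT, 0.01% Triton X-100. Reaction started with 2 uM Z-FR-AMC; AMC fluorescence change over 60 s gave activity.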
Papain counter = qHTS Assay for Inhibitors of Papain: Counterscreen for Cruzain Assay. shares compounds with Cruzain inh Det. purified papain, Z-FR-AMC fluorescence cleavage. Potency, µM, actives largely listed as inhibitors. actives 41% (n = 410). AID 2161, 2009; further: nearly all actives have a fitted effect of over 35% in size
Of the large screens only hits and unclear results are named; the others gave an inactive call (follow-up assays come after a bar, where shown). The call rests on the fitted dose curve; in most records, active means well fitted curve in the direction sought with a large enough effect; inconclusive means small, poorly fitted or top-dose-only effect, or another doubt; inactive means no such curve, though single readings can be large; an effect the other way counts as inactive or inconclusive.

CC(C)CC(=O)O/N=C1\C(=O)N(c2ccccc2)c2ccccc21	Cruzain noTriton 2.5µM, Cruzain inh Det 0.63µM | Papain counter 1.1µM
CN1CCN(c2ncc3ncc(=O)n(-c4ccccc4)c3n2)CC1	Cruzain noTriton 20µM, Cruzain inh Det inconclusive | Papain counter 14µM
CC1=C(c2ccc(C)c(C)c2)S(=O)(=O)N(Cc2ccc(C(=O)Nc3cc(F)ccc3F)cc2)C1=O	none
Nc1nnc(SCC(=O)c2ccccc2)s1	none
Cc1oc(-c2cccc(Cl)c2)nc1CN1CCCC(C(=O)NC(C)c2ccc3c(c2)OCCO3)C1 (stereo unspecified)	none
COc1ccc(C2c3c(-c4ccccc4O)n[nH]c3C(=O)N2CCc2ccc(OC)c(OC)c2)cc1 (stereo unspecified)	none
CC(C)C[C@@H](CC(=O)N[C@@H](CCC(=O)O)CC(=O)O)NC(=O)[C@@H]1CCCC[C@H]1NC(=O)C[C@@H](NC(=O)C[C@H](Cc1ccccc1)NC(=O)[C@@H]1CCCC[C@H]1N)C(C)C	Cruzain noTriton inconclusive
O=C(Nc1cccc(-c2nc3ccccc3[nH]2)c1)c1ccco1	none
COc1cc(C2CC(=O)Oc3cc(C)c(Cl)cc32)cc(OC)c1OC (stereo unspecified)	Cruzain noTriton inconclusive
O=C(COC(=O)/C=C/c1ccccc1[N+](=O)[O-])Nc1ccc(OC(F)F)cc1	none
CC(C)=CCSc1nnc([C@@H](N)Cc2c[nH]c3ccccc23)o1	none
CC(=O)O[C@@H]1C(CO[Si](C)(C)C(C)(C)C)=C(Br)C(=O)[C@@H]2O[C@]12C	none
COP(N)(=O)SC (stereo unspecified)	none
COc1cc(C(=O)Nc2ccc(Oc3ncnc4sc(-c5ccccc5)cc34)cc2)cc(OC)c1OC	none
COc1ccc(Cl)cc1NC(=O)C/C(C)=N/NC(=O)CC#N	none
CC1CCN(C(=O)N2c3ccccc3Sc3ccccc32)CC1	none
CCOC(=O)c1ccc2c(c1)N(Cc1ccccc1)C(=O)c1ccccc1S2	none
O=C(COC(=O)CNC(=O)C1CCCCC1)NC1CC1	none (no result: Cruzain noTriton, Cruzain inh Det) | Papain counter 25µM
COc1ccccc1-c1ccc2ncnc(N3CCNCC3)c2c1	none
O=C(O)c1ccc2nc(-c3ccccc3)sc2c1	none
COc1ccc(CCNC(=O)CN2C(=O)COc3ccc(S(=O)(=O)N4CCCC4)cc32)c(OC)c1	none
Clc1ccc(-c2nn3c(-c4cc(-c5ccccc5)n[nH]4)nnc3s2)cc1	none (no result: Cruzain noTriton, Cruzain inh Det) | Papain counter inactive
CCOC(=O)CNC(=O)C1CCCCC1	none (no result: Cruzain noTriton, Cruzain inh Det) | Papain counter inactive
CCc1ccc2[nH]c(=O)c(CN(Cc3cccnc3)Cc3nnnn3Cc3ccccc3)cc2c1	none (no result: Cruzain noTriton, Cruzain inh Det) | Papain counter inactive
COc1cccc(/C=N/N2C(=O)CSC2=S)c1O	Cruzain inh Det inconclusive
CCCNc1nc(C#N)nc(Nc2ccccc2)n1	none (no result: Cruzain noTriton, Cruzain inh Det) | Papain counter 1µM
CC1CCCN(c2ccc(C(=O)OCC(=O)N3c4ccccc4Sc4ccccc43)cc2[N+](=O)[O-])C1 (stereo unspecified)	Cruzain noTriton 3.98µM | Papain counter inactive
NCCCCCCN	none
COc1ccc(-n2cc(-c3ccccc3)c3c(NC4CCCC4)ncnc32)cc1	none
O=C(CSc1ncnc2c1cnn2-c1ccccc1)Nc1ccc2c(c1)OCO2	none
N/C(=N\OC(=O)Oc1ccccc1)c1cccc([N+](=O)[O-])c1	none
Cc1ccc(S(=O)(=O)NCC(=O)OCC(=O)Nc2ncc(Cl)cc2Cl)cc1	Cruzain noTriton 25µM, Cruzain inh Det 20µM | Papain counter inactive
CCOc1ccc(-c2cc(NC(=O)Nc3cccc(C(C)=O)c3)c(C(=O)OC)s2)cc1	none
O=C(COC(=O)Cc1ccsc1)NC1CCCCCC1	none
O=C(CSc1nnc(-c2ccco2)c(-c2ccco2)n1)Nc1ccccc1	Cruzain noTriton 20µM, Cruzain inh Det 22.4µM | Papain counter 25.1µM
Cc1cccc(-n2cc(-c3ccccc3)nc2SCC(=O)Nc2ccccc2Cl)c1	none
c1nnc(NCNc2nncs2)s1	none
O=[N+]([O-])c1cc(S(=O)(=O)Nc2ccccc2)ccc1-n1nnc2ccccc21	Cruzain noTriton inconclusive, Cruzain inh Det 11.2µM | Papain counter inactive
NNC(=O)Cn1c(SCc2ccccc2)nc2ccccc21	none | Papain counter inactive
COc1ccccc1-c1nn2c(-c3cc(C)[nH]n3)nnc2s1	none (no result: Cruzain noTriton, Cruzain inh Det) | Papain counter inactive
O=C(NCCc1nc2ccccc2n1CCCOc1ccc(Cl)cc1)C1CCCCC1	Cruzain inh Det 2µM | Papain counter 28µM
Cc1ccc(OCCCCn2c(CCNC(=O)C3CCCCC3)nc3ccccc32)cc1	none (no result: Cruzain noTriton, Cruzain inh Det) | Papain counter 32µM
CCc1ccccc1NC(=O)CSc1nnc([C@@H](N)Cc2c[nH]c3ccccc23)o1	Cruzain noTriton 10µM, Cruzain inh Det 10µM | Papain counter inactive
O=C(CNC(=O)c1ccccc1)N[C@@H](C(=O)Nc1cc(C(F)(F)F)ccc1Cl)c1ccccc1	none (no result: Cruzain noTriton, Cruzain inh Det) | Papain counter inactive
CC(C)(C)c1ccc(OCCn2c(CCNC(=O)C3CCCCC3)nc3ccccc32)cc1	none (no result: Cruzain noTriton, Cruzain inh Det) | Papain counter inactive
